{
  "source": "paper PMC7862700",
  "about": "“An all-to-all approach to the identification of sequence-specific readers for epigenetic DNA modifications on cytosine”",
  "assay_in_all_cases": "DAPPL (digital affinity profiling via proximity ligation, sequencing); 10 mM Tris-HCl pH 7.5, 50 mM NaCl, 1 mM DTT, 4% glycerol, room temperature, 30 min; GST-TFs on glutathione beads, 16-mer random dsDNA library, 0.1% formaldehyde crosslink after washing; high values mean tight binding",
  "settings_in_all_cases": "protein: recombinant; tags: N-terminal GST; dsDNA, one strand shown",
  "key": {"ETV2": {"molecular_target": "T1, ETV2 (Homo sapiens, UniProt O00321 1-342)", "T1 sequence": "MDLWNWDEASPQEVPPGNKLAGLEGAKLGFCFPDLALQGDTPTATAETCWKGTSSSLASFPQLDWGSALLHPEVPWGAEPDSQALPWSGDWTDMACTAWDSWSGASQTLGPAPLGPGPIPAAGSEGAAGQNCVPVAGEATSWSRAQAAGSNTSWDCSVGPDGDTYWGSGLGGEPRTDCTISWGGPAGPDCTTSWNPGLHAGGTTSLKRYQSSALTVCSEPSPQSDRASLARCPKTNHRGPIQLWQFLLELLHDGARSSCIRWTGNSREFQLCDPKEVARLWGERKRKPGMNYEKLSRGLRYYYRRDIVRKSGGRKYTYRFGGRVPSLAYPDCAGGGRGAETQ", "summary_of_the_method": "(§1)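 Pools were built from human transcription factors expressed in yeast as GST fusions, captured on glutathione beads and DNA-barcoded, along with a tag-only sample. Incubation with 200 nmole of a 16-mer random double-stranded DNA library lasted 30 min at room temperature in Tris/NaCl/DTT/glycerol buffer, and was followed by washing, 0.1% formaldehyde crosslinking, proximity ligation, PCR amplification and Illumina NextSeq500 sequencing. Binding signal is the quotient of each hexamer's read frequency for a factor and its frequency for the tag-only sample.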"}, "ELF3": {"molecular_target": "T2, ELF3 (Homo sapiens, UniProt P78545 1-371)", "T2 sequence": "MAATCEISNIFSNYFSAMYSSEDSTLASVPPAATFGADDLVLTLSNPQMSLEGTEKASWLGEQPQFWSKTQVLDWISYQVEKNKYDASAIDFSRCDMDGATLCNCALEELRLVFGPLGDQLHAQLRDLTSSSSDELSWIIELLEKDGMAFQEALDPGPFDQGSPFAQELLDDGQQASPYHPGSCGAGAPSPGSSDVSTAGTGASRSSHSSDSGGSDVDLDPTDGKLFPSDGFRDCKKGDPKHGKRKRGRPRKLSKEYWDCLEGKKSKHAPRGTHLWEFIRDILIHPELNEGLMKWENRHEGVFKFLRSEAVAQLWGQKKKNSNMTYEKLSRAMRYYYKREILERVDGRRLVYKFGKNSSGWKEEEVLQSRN", "summary_of_the_method": "as §1"}, "ETV1": {"molecular_target": "ETV1 (Homo sapiens, UniProt P50549 1-477)", "sequence (P50549 whole entry)": "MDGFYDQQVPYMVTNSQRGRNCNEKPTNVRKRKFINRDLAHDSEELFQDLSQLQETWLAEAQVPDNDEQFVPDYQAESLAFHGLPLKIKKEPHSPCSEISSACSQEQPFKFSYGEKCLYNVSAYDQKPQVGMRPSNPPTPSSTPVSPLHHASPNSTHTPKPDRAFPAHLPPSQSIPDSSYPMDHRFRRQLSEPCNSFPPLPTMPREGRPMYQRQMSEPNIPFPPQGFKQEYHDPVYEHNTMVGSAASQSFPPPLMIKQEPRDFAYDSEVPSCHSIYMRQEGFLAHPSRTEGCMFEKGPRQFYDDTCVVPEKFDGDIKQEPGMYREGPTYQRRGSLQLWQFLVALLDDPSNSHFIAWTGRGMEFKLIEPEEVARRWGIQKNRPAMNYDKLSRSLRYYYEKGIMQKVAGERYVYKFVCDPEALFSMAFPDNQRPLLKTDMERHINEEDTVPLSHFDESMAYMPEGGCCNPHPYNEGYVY", "summary_of_the_method": "as §1"}, "ERF": {"molecular_target": "T3, ERF (Homo sapiens, UniProt P50548 1-548)", "T3 sequence": "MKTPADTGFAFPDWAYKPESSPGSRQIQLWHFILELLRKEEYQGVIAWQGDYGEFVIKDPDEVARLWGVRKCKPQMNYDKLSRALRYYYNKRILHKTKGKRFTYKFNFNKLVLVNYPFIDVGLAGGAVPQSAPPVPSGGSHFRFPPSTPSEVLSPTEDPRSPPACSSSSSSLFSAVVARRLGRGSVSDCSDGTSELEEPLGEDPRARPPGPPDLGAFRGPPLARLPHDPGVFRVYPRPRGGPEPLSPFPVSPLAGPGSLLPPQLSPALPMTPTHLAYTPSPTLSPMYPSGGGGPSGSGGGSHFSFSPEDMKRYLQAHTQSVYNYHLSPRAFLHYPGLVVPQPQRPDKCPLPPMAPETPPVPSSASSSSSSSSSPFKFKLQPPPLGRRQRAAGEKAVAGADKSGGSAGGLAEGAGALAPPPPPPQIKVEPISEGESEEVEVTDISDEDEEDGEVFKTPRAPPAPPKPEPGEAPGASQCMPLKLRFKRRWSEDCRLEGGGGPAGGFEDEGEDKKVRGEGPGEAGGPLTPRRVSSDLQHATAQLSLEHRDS", "summary_of_the_method": "as §1"}, "ETV3L": {"molecular_target": "T4, ETV3L (Homo sapiens, UniProt Q6ZN32 1-361)", "T4 sequence": "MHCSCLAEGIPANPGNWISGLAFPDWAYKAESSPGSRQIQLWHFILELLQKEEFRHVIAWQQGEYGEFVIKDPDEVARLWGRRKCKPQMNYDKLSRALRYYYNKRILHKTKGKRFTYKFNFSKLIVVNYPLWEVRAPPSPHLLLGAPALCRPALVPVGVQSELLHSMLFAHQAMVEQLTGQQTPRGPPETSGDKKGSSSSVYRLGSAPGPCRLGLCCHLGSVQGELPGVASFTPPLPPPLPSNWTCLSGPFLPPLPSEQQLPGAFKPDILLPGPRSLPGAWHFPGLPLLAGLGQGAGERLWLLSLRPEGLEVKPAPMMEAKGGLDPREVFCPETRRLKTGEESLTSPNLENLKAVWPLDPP", "summary_of_the_method": "as §1"}, "ETS2": {"molecular_target": "T5, ETS2 (Homo sapiens, UniProt P15036 1-469)", "T5 sequence": "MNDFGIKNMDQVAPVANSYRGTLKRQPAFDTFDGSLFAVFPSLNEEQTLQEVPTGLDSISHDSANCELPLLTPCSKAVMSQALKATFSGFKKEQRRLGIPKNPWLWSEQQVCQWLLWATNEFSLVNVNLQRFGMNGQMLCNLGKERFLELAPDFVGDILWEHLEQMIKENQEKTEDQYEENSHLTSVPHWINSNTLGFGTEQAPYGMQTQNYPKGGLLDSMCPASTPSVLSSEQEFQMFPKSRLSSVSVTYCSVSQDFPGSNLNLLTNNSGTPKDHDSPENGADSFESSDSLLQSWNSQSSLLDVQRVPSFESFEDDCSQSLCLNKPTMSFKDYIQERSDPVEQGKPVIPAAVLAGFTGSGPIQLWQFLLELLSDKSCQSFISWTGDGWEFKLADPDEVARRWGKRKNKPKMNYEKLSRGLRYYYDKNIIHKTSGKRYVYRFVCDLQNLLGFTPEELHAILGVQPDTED", "summary_of_the_method": "as §1"}, "SPDEF": {"molecular_target": "T6, SPDEF (Homo sapiens, UniProt O95238 1-335)", "T6 sequence": "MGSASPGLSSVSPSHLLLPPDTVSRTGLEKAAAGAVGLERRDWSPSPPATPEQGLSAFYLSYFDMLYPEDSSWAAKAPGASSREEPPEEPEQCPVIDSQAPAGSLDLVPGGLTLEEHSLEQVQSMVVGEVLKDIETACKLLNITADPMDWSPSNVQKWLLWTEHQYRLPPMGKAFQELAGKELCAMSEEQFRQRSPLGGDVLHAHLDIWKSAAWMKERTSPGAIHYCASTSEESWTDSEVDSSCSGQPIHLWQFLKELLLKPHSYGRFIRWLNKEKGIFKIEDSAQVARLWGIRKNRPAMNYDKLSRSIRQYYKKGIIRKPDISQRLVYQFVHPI", "summary_of_the_method": "as §1"}, "ETV7": {"molecular_target": "T7, ETV7 (Homo sapiens, UniProt Q9Y603 1-341)", "T7 sequence": "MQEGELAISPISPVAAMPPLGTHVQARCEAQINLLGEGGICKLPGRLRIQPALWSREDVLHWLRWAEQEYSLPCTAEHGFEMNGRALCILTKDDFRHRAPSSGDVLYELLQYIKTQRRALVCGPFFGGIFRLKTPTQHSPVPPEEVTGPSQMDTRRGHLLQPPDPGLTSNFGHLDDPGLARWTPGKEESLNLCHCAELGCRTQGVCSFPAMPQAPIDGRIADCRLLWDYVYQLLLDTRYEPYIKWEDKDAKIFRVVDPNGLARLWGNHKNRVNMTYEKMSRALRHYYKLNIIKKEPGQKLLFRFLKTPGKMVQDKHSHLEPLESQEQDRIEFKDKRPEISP", "summary_of_the_method": "as §1"}, "ETV3": {"molecular_target": "T8, ETV3 (Homo sapiens, UniProt P41162-2 1-143)", "T8 sequence": "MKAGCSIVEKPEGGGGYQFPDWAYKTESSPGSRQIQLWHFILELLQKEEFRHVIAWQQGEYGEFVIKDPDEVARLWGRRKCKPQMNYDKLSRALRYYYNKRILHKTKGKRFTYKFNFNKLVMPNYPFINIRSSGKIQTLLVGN", "summary_of_the_method": "as §1"}, "ETV6": {"molecular_target": "ETV6 (Homo sapiens, UniProt P41212 1-452)", "sequence (P41212 whole entry)": "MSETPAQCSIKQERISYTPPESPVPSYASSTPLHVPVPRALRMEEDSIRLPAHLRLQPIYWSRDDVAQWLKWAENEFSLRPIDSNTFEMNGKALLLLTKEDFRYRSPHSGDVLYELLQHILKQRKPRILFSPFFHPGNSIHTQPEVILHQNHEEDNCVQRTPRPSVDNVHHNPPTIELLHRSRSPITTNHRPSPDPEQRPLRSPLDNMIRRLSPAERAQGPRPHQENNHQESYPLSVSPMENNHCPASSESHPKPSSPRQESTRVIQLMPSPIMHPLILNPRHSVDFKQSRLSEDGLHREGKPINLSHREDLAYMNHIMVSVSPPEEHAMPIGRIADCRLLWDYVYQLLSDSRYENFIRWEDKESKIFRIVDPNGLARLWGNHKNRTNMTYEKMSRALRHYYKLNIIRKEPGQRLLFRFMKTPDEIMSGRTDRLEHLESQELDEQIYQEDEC", "summary_of_the_method": "as §1"}},
  "data": [
    {"sequence": "ATGCCA", "values": [
      {"measurement": "binding signal", "setting": "ETV2", "result": "1.06 fold enrichment (6-mer frequency, TF over GST control)"},
      {"measurement": "binding signal", "setting": "ELF3", "result": "1.09 fold enrichment (6-mer frequency, TF over GST control)"},
      {"measurement": "binding signal", "setting": "ETV1", "result": "1.02 fold enrichment (6-mer frequency, TF over GST control)"},
      {"measurement": "binding signal", "setting": "ERF", "result": "1 fold enrichment (6-mer frequency, TF over GST control)"},
      {"measurement": "binding signal", "setting": "ETV3L", "result": "1.02 fold enrichment (6-mer frequency, TF over GST control)"},
      {"measurement": "binding signal", "setting": "ETS2", "result": "1.03 fold enrichment (6-mer frequency, TF over GST control)"},
      {"measurement": "binding signal", "setting": "SPDEF", "result": "1.04 fold enrichment (6-mer frequency, TF over GST control)"},
      {"measurement": "binding signal", "setting": "ETV7", "result": "1.08 fold enrichment (6-mer frequency, TF over GST control)"},
      {"measurement": "binding signal", "setting": "ETV3", "result": "1.13 fold enrichment (6-mer frequency, TF over GST control)"},
      {"measurement": "binding signal", "setting": "ETV6", "result": "1.05 fold enrichment (6-mer frequency, TF over GST control)"}
    ]}
  ]
}
